From PubChem BioAssay (EPA / NIEHS)
Inconclusive results are not listed. Calls of active or inactive are those of the source. How the source made its calls, unless noted: active means hit-call score of the fitted dose curve at least 0.9, where 1 is the maximum; inactive means score below 0.9.

Legend:
[1] = IUF_NPC1a_proliferation_area_72hr: Leibniz Research Institute for Environmental Medicine (IUF) 72-hour Neural Progenitor Cell Proliferation Area Assay (NPC1a) (AID 2284208)
Method in brief: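 Measured in 3D suspension: each well held one primary hNPC sphere grown with EGF and FGF at pH 7.2-7.6. Compound stayed on for 72 h, then area was imaged; spheres lacking growth factors defined reduced proliferation.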

[2] = IUF_NPC1_viability_72hr: Viability Assessment at 72 hours in the Leibniz Research Institute for Environmental Medicine (IUF) Neural Progenitor Cell Proliferation Assay (NPC1) (AID 2284209)
Method in brief: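 Viability was measured by resazurin-to-resorufin fluorescence (alamar blue) after 72 h of continuous exposure without compound renewal. Each well held one hNPC sphere (gestational week 16-19 fetal cortex, 0.25-0.35 mm) cultured in EGF/FGF proliferation medium at 37C and pH 7.2-7.6.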

[3] = CCTE_Mundy_HCI_Cortical_Synap_Neur_Matur_NeuriteSpotCountPerNeuriteLength: CCTE's Synaptogenesis and Neurite Maturation Assay in rat cortical cells for Neurite Spot Count per Neurite Length, Mundy Lab (AID 2284210)
Method in brief: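 Read-out: synaptophysin puncta counted along MAP2-stained neurites, normalised to neurite length, by automated high-content imaging. Rat cortical cells; AraC DIV 5; chemical dosing DIV 7; termination DIV 12. DMSO baseline.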

[4] = CCTE_Mundy_HCI_Cortical_NOG_NeuriteLength: CCTE's Neurite Outgrowth Assay in rat cortical cells for Neurite Length, Mundy Lab (AID 2284213)
Method in brief: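 First, rat primary cortical cells were plated and, 2 h later, given test chemical as a 1/10 dilution. Finally, βIII-tubulin immunostaining enabled automated imaging of neurite length.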

[5] = CCTE_Mundy_HCI_Cortical_Synap_Neur_Matur_NeuriteLength: CCTE's Synaptogenesis and Neurite Maturation Assay in rat cortical cells for Neurite Length, Mundy Lab (AID 2284214)
Method in brief: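 Neurite length quantified by automated high-content imaging of MAP2, synaptophysin and Hoechst staining. Rat cortical cells received chemical from DIV 7 to DIV 12 […], glial growth arrested by AraC at DIV 5; DMSO baseline.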

[6] = CCTE_Mundy_HCI_Cortical_Synap_Neur_Matur_NeuriteSpotCountPerNeuron: CCTE's Synaptogenesis and Neurite Maturation Assay in rat cortical cells for Neurite Spot Count per Neuron Count, Mundy Lab (AID 2284215)
Method in brief: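 Developing rat cortical neurons, with glia suppressed by AraC, are exposed to chemicals from DIV 7 to DIV 12. Automated fluorescence imaging of MAP2-labelled neurites and synaptophysin puncta yields a count per neuron, normalised against DMSO wells.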

[7] = CCTE_Mundy_HCI_Cortical_Synap_Neur_Matur_SynapseCount: CCTE's Synaptogenesis and Neurite Maturation Assay in rat cortical cells for Synapse Count, Mundy Lab (AID 2284218)
Method in brief: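 High-content imaging of synaptophysin puncta per MAP2-positive neuron (Hoechst nuclei) in rat cortical cells exposed DIV 7–12 after glial arrest with AraC at DIV 5; decrease relative to DMSO scored.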

[8] = CCTE_Mundy_HCI_hN2_NOG_NeuriteCount: CCTE's Neurite Outgrowth Assay in human hN2 cells for Neurite Count, Mundy Lab (AID 2284219; active means hit-call score of the fitted dose curve at least 0.9, where 1 is the maximum)
Method in brief: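 In this morphology assay, hNP1-derived neurons received test chemical 2 h post-plating and were fixed two days later in warm paraformaldehyde/sucrose containing Hoechst 33342. Neurites, labelled by rabbit anti-βIII-tubulin (1:800) and Alexa Fluor-488 (1:500), were counted automatically.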

[9] = CCTE_Mundy_HCI_hN2_NOG_NeuriteLength: CCTE's Neurite Outgrowth Assay in human hN2 cells for Neurite Length, Mundy Lab (AID 2284220; active means hit-call score of the fitted dose curve at least 0.9, where 1 is the maximum)
Method in brief: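 Read-out is neurite length from high-content imaging of βIII-tubulin/Alexa Fluor-488-labelled neurons, referenced to DMSO controls.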

[10] = CCTE_Mundy_HCI_hN2_NOG_NeuronCount: CCTE's Neurite Outgrowth Assay in human hN2 cells for Neuron Count, Mundy Lab (AID 2284221; active means hit-call score of the fitted dose curve at least 0.9, where 1 is the maximum)
Method in brief: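 Read-out is the number of betaIII-tubulin-positive neurons imaged by automated high-content analysis, with DMSO as negative control.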

[11] = CCTE_Mundy_HCI_Cortical_Synap_Neur_Matur_CellBodySpotCount: CCTE's Synaptogenesis and Neurite Maturation Assay in rat cortical cells for Cell Body Spot Count, Mundy Lab (AID 2284223)
Method in brief: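 Chemicals were applied to AraC-treated rat primary cortical cells at DIV 7 and measured at DIV 12. Fixed cells were labelled for MAP2, synaptophysin and nuclei, and high-content imaging gave cell body synaptophysin spot counts per neuron relative to DMSO.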

[12] = UKN4_HCS_LUHMES_cell_viability: Viability Assessment in the University of Konstanz (UKN) Leist Lab Neurite Outgrowth Assay in human LUHMES cells (UKN4) (AID 2284232)
Method in brief: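 Viability was read by high-content imaging of calcein-AM/H-33342-stained cells after 24 h toxicant exposure, staining included. Cells: human LUHMES on day 2 of dopaminergic differentiation, dosed shortly after attachment; DMSO baseline, bidirectional curve fitting.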

[13] = UKN2_HCS_IMR90_cell_viability: Viability Assessment in the University of Konstanz (UKN) Leist Lab Neural Crest Cell Migration Assay in human induced IMR90 Pluripotent Stem Cells (UKN2) (AID 2284233);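 further: cells exposed to compound for 24 h after a 24 h migration phase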
Method in brief: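 Viability read as calcein-AM fluorescence by high-content imaging, Hoechst co-stain, 30 min. Human iPSC (IMR90) neural crest cells had migrated 24 h into stopper-defined gaps before 24 h chemical exposure. Fitted bidirectionally relative to DMSO.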

[14] = CCTE_Mundy_HCI_Cortical_NOG_NeuronCount: CCTE's Neurite Outgrowth Assay in rat cortical cells for Neuron Count, Mundy Lab (AID 2284236; active means hit-call score of the fitted dose curve at least 0.9, where 1 is the maximum;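 further: neurons counted by imaging betaIII-tubulin and Hoechst stained cortical cells; cells exposed to compound for about 48 hours before fixation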)
Method in brief: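 Read-out: neuron number by high-content imaging of betaIII-tubulin (Alexa Fluor-488) and Hoechst-labelled rat primary cortical cells.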

[15] = CCTE_Mundy_HCI_hNP1_Casp3_7: CCTE's Caspase-Glo 3/7 Assay in human neuroprogenitor cells for Apoptosis, Mundy Lab (AID 2284240)
Method in brief: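 Luminescent caspase-3/7 readout, 26.5 h post-dose, in human neural progenitor cells from WA09 embryonic stem cells. Cells grew 40–44 h at 37 °C, 5% CO2 before chemical addition. Activity analysed as signal increase over DMSO baseline.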

[16] = IUF_NPC2c_oligodendrocyte_migration_120hr: Leibniz Research Institute for Environmental Medicine (IUF) 120-hour Neural Progenitor Cell Migration Assay for Oligodendrocyte Migration (NPC2c) (AID 2284297);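 further: O4-positive oligodendrocyte migration distance divided by radial glia migration distance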
Method in brief: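 Using fetal brain neural progenitor spheres differentiating in N2 medium at 37C, compounds were present for 120 h. Oligodendrocyte migration distance, normalized to radial glia migration, was measured from imaged O4 staining.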

[17] = IUF_NPC2a_radial_glia_migration_120hr: Leibniz Research Institute for Environmental Medicine (IUF) 120-hour Neural Progenitor Cell Migration Assay for Radial Glia Migration (NPC2a) (AID 2284298)
Method in brief: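 Exposure of 0.3 mm primary hNPC spheres runs day 0 to 120 h with a half-volume medium change at day 3. Fixed cells get Hoechst staining; high-content analysis of nuclear positions yields radial glia migration distance per well, compared against DMSO controls.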

[18] = IUF_NPC2a_radial_glia_migration_72hr: Leibniz Research Institute for Environmental Medicine (IUF) 72-hour Neural Progenitor Cell Migration Assay for Radial Glia Migration (NPC2a) (AID 2284299)
Method in brief: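 Radial glia migration (µm, sphere core edge to migration front, four directions averaged) from brightfield images at 72 h; hNPC spheres differentiating on PDL/laminin in N2 medium, compound exposure at 7 concentrations from plating.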

[19] = IUF_NPC2b_neuronal_migration_120hr: Leibniz Research Institute for Environmental Medicine (IUF) 120-hour Neural Progenitor Cell Migration Assay for Neuron Migration (NPC2b) (AID 2284300)
Method in brief: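 Fetal human NPC spheres migrate on PDL/laminin during 120 h compound treatment; neuronal migration distance, glia-normalized, scored versus DMSO control.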

[20] = IUF_NPC3_neuronal_differentiation_120hr: Leibniz Research Institute for Environmental Medicine (IUF) 120-hour Neuronal Differentiation Assay (NPC3) (AID 2284301)
Method in brief: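 hNPC spheres, PDL/laminin, DMEM/F12 3:1 + 1% N2, 37C, 5% CO2; 7 concentrations + solvent control, 5 d exposure, half-change day 3. Fix 120 h; TUBB3/Hoechst ICC, CNN neuron calling; % neurons vs nuclei, DMSO-normalized.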

[21] = IUF_NPC4_neurite_length_120hr: Leibniz Research Institute for Environmental Medicine (IUF) 120-hour Neuronal Morphology Assay for Neurite Length (NPC4) (AID 2284302)
Method in brief: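 hNPC spheres (0.3 mm, fetal brain GW 16-19) on PDL/laminin, DMEM:F12 3:1 + 1% N2, 37C 5% CO2; 7 concs + solvent control, day 0-5, half medium change d3; fix 120 h, TUBB3 ICC, mean neurite length um vs DMSO.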

[22] = IUF_NPC5_oligodendrocyte_differentiation_120hr: Leibniz Research Institute for Environmental Medicine (IUF) 120-hour Oligodendrocyte Differentiation Assay (NPC5) (AID 2284304; active means hit-call score of the fitted dose curve at least 0.9, where 1 is the maximum;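 further: primary human fetal neural progenitor spheres plated to migrate and differentiate; share of O4-positive cells among Hoechst nuclei found by CNN image analysis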)
Method in brief: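 After plating on poly-D-lysine/laminin, fetal-derived hNPC spheres differentiated for 120 h at 37C in compound-containing N2 medium, refreshed by half on day 3. O4 immunostaining over Hoechst nuclei in the migration zone gave oligodendrocyte percentage relative to DMSO.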

[23] = IUF_NPC4_neurite_area_120hr: Leibniz Research Institute for Environmental Medicine (IUF) 120-hour Neuronal Morphology Assay for Neurite Area (NPC4) (AID 2284305; active means hit-call score of the fitted dose curve at least 0.9, where 1 is the maximum)
Method in brief: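 hNPC spheres on PDL/laminin, N2 medium, 37C/5% CO2; dosed day 0, half-medium refresh day 3; fixed 120 h; TUBB3/Hoechst ICC, high-content imaging; neurite area = mean pixels per neuron (nuclei excluded); DMSO baseline, max 0.1%.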

[24] = IUF_NPC2-5_cytotoxicity_72hr: Cytotoxicity Assessment at 72 hours in the Leibniz Research Institute for Environmental Medicine (IUF) Neural Progenitor Cell Migration and Differentiation Assay for Cytotoxicity (NPC2-5) (AID 2284306; active means hit-call score of the fitted dose curve at least 0.9, where 1 is the maximum;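 further: LDH release into supernatant measured by resorufin fluorescence marking membrane damage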)
Method in brief: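 hNPC spheres (0.3 mm), PDL/laminin, DMEM/F12 3:1 + 1% N2; cpd from d0, 7 concs + SC, DMSO max 0.1%; half-medium refresh d3. Readout: supernatant LDH via resorufin fluorescence (RFU), 72 h; gain-of-signal fit.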

[25] = IUF_NPC2-5_cytotoxicity_120hr: Cytotoxicity Assessment at 120 hours in the Leibniz Research Institute for Environmental Medicine (IUF) Neural Progenitor Cell Migration and Differentiation Assay (NPC2-5) (AID 2284307; active means hit-call score of the fitted dose curve at least 0.9, where 1 is the maximum)
Method in brief: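 Membrane-integrity loss is quantified by LDH in supernatant after five days of exposure of migrating, differentiating human fetal NPC spheres; seven serially diluted concentrations are tested with DMSO kept at or below 0.1%.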

[26] = IUF_NPC2-5_cell_number_120hr: Cell Number Assessment at 120 hours in the Leibniz Research Institute for Environmental Medicine (IUF) Neural Progenitor Cell Migration and Differentiation Assay (NPC2-5) (AID 2284308);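 further: count of Hoechst-stained nuclei in migration zone around plated human neural progenitor spheres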
Method in brief: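 Seven-point serial dilutions plus solvent control were applied to plated 0.3 mm hNPC spheres at differentiation start, with medium half-replaced at day 3. Nuclei positive for Hoechst in the migration zone were enumerated at 120 h.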

[27] = IUF_NPC2-5_viability_120hr: Viability Assessment at 120 hours in the Leibniz Research Institute for Environmental Medicine (IUF) Neural Progenitor Cell Migration and Differentiation Assay (NPC2-5) (AID 2284312)
Method in brief: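 Human fetal neural progenitor spheres (0.3 mm) plated on poly-D-lysine/laminin in N2 differentiation medium, exposed 120 h with half-medium refresh at day 3. Viability by alamar blue resazurin fluorescence; 7 concentrations, DMSO max 0.1%.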

Measured: outcome

CC(C)(C)NCC(O)c1cc(O)cc(O)c1 (configuration not stated)
inactive: all assays above
